An excerpt weighted towards active compounds, which were near 7.4% of everything screened.
SMN2 splice enh = increases expression of the SMN2 splice variant; HEK293 SMN2-luciferase splicing reporter, luminescence, 30-36 h; Potency, µM (highest dose often 46.1 µM), without a hit: top-dose activity change, positive = activation, most hits filed as activators; 210,000 tested, 2.8% active; AID 1458; also: % of control where 0% means no effect; nearly all actives have a fitted effect of over 55% in size
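qHTS luciferase splicing reporter: luminescence rises when SMN2 exon 7 is included in transfected HEK293 cells. Compound exposure lasted 30-36 h at 37C, with 4.5 mM final sodium butyrate as control, followed by a ONE-Glo read.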
ELG1 genotox = genotoxicity induction in ELG1-luciferase HEK293T cells; 330,000 tested, 1.3% active; Potency, µM (series often up to 46 µM), for inactives: at the highest dose activity change, positive = activation, hits mostly activators; HEK293T ELG1-luciferase reporter, luminescence, 16 h; also: % of control where 0% means no effect; nearly all actives have a fitted effect of over 60% in size
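Quantitative HTS format in 1536-well plates. HEK293T ELG1-luciferase reporter cells receive test compound and are incubated 16 hr at 37 °C, 5% CO2; ONE-Glo added, 30 min room temperature, then luminescence read.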
NPC1 prom act = activates the NPC1 promoter. Huh7 NPC1 promoter luciferase reporter, 24 h. Potency, µM (highest dose often 9.22 µM), for the others: at the highest dose activation, hits mostly activators. 320,000 tested, 2.4% active. AID 485313; also: % of control where 0% means no effect; nearly all actives have a fitted effect of over 60% in size
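Luminescence read-out of NPC1 promoter-driven luciferase in stably transfected Huh7 cells; compounds delivered in DMSO and left 24 h at 37C, 5% CO2, qHTS titration format.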
Rab9 prom act = activators of Rab9 promoter. 320,000 tested, 2.8% active. AID 485297. Potency, µM (series often up to 9.22 µM), inactives show at the highest dose activation, negative = inhibition, usual class: activators. Huh7 Rab9 promoter-luciferase reporter, luminescence, 24 h; also: % of control where 0% means no effect; nearly all actives have a fitted effect of over 60% in size
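Stable Rab9-luc Huh7, 1500 cells/well, 2 h settle; cmpd in DMSO, 24 h, 37 °C/5% CO2; luciferase reagent 10 min RT; luminescence.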
FLuc counter = inhibits or activates purified firefly luciferase, miR-21 counter-screen; P08659; purified FLuc, Km substrates, luminescence inhibition; Potency, µM (titrated, usually from 57.5 µM), without a hit: top-dose activity change, negative = inhibition, actives largely listed as inhibitors; 360,000 tested, 6.9% active;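 also: plate controls were vehicle for no effect and reference inhibitor for full effect; nearly all actives have a fitted effect of over 55% in size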
Target sequence (P08659 whole entry, looked up): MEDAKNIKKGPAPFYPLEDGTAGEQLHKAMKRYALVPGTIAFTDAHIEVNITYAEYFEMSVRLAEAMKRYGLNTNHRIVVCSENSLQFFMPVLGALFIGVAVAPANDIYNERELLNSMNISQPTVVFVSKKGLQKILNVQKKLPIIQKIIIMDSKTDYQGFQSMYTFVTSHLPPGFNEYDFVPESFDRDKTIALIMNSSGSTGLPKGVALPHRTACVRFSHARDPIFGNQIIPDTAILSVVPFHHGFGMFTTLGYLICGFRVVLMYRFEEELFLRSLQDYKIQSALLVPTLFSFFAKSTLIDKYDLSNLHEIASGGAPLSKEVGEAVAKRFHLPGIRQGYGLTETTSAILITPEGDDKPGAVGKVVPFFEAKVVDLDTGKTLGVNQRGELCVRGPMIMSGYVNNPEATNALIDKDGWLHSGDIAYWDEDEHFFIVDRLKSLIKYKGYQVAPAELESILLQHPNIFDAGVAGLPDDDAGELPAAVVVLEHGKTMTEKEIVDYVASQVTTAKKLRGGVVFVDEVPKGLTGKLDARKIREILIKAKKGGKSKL
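Biochemical qHTS of compounds, final roughly 60 µM downward over six points, against 10 nM purified firefly luciferase using Km concentrations of substrates (10 uM D-luciferin, 10 uM ATP) in Tris acetate pH 7.5 buffer; luminescence output.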
The depositor's hits bear a star; ? = inconclusive; / = no result shown. Calls follow the shape of the dose curve; as a rule, active = well fitted curve in the direction sought with a large enough effect; inconclusive = small, poorly fitted or top-dose-only effect, or another doubt; inactive = no such curve, though single readings can be large; an effect the other way counts as inactive or inconclusive. Potency is read from the fitted curve at half-maximal effect.

SMILES	SMN2 splice enh	ELG1 genotox	NPC1 prom act	Rab9 prom act	FLuc counter
Cc1ccc(SCc2cn3ccccc3n2)cc1	/	5.2µM*	1.3µM*	1.6µM*	5.4µM*
Cc1nn(C)cc1CNC(=O)Nc1ccc(Cl)c(Cl)c1	-22%	13µM*	3.2µM*	2.5µM*	24µM*
Cc1cc2c(NC(=O)Nc3ccc(C(C)(C)C)cc3)cccc2nn1	/	-6%	-2%	-8%	12µM*
Oc1ccc(N=Nc2ccc3c(c2)OCCO3)c2ncccc12	/	?	-23%	-27%	5.4µM*
COCCCN(CC(=O)Nc1ccc(F)cc1)S(=O)(=O)c1cccs1	/	-1%	/	/	/
Cc1cc(C)nc(NC(=S)Nc2cccc(F)c2)c1	/	3%	4%	25%	?
COc1ccc(Nc2ncnc3ccccc23)c(OC)c1	-33%	6%	-8%	-2%	?
O=C(COc1ccccc1F)Nc1ccc2nc(SCc3ccccc3)sc2c1	/	/	/	/	-12%
Cc1ccc(C(=O)CSc2nnc(C)s2)cc1	?	?	2.2µM*	2.2µM*	13µM*
O=C(c1ccco1)N1CCN(Cc2c(Cl)cccc2Cl)CC1	/	?	?	3.2µM*	27µM*
c1ccc(CSCc2cn3ccccc3n2)cc1	16µM*	?	2.8µM*	1.1µM*	17µM*
CCc1ccc(-c2csc(NC(=O)Oc3ccccc3)n2)cc1	/	?	?	?	6µM*
Cc1cnc(C(=O)Nc2ccc(C(=O)N(C)C3CCCCC3)cc2)cn1	-9%	1%	0%	6%	1%
Cc1ccc(CN2COc3ccc4c(C)cc(=O)oc4c3C2)cc1	/	/	/	/	1%
O=C(Nn1cnnc1)c1cc(Br)ccc1Cl	/	-2%	-6%	-3%	-2%
CCOc1ccc(-c2cc(CCCC(=O)NCCc3ccc(OC)c(OC)c3)no2)cc1	-62%	/	/	/	11µM*
Cc1ccc(OCC(=O)Nc2ccc(F)cc2)cc1	19%	?	-1%	-5%	15µM*
CCCC(=O)Nc1ccc(-c2csc(N/N=C\c3ccncc3)n2)cc1	/	-13%	?	?	3µM*
CC(CCn1cccn1)NC(=O)c1cc(COc2ccc(F)cc2Cl)on1 (stereo not drawn)	/	1%	-2%	2%	17µM*
CCc1ccc(NC(=S)NCc2cccnc2)cc1	/	-1%	-1%	11%	-14%
c1ccc2c(-n3cccn3)cccc2c1	-4%	?	?	24%	15µM*
COc1ccc(CCNC(=O)c2cnn(-c3ccc(F)cc3)c2C2CCN(C(=O)OC(C)(C)C)CC2)cc1OC	/	/	/	/	-2%
CSc1nnc(-c2ccc([N+](=O)[O-])cc2)o1	/	10%	-4%	12%	-3%
NC(=O)c1c[nH]c2ccccc12	-2%	3%	-2%	-3%	-10%
COCCn1c(C)cc(C(=O)COC(=O)CCc2ccc(S(=O)(=O)N3CCOCC3)cc2)c1C	-1%	-1%	3%	7%	15µM*
SMILES	SMN2 splice enh	ELG1 genotox	NPC1 prom act	Rab9 prom act	FLuc counter
OCCN(/C=N/c1nc(-c2ccc(Br)cc2)cs1)CCO	14%	21µM*	?	?	19µM*
COc1ccc(NC(=O)N2CCc3ccccc32)cc1	3.2µM*	?	0.63µM*	0.4µM*	1.7µM*
CCCn1cnc2cc(NCc3cccc(OC)c3)ccc21	13µM*	16%	?	?	17µM*
COc1ccc(Nc2ncnc3c2c(C)c(C)n3CCO)cc1	/	8.2µM*	1µM*	1.6µM*	5.4µM*
COc1ccc(/C=N/NC(=O)c2cc3cc(OC)c(OC)cc3[nH]2)cc1	/	1%	-2%	0%	?
Cc1cccc(Cn2c(=O)n(Cc3ccc(C(=O)NC4CCN(Cc5ccccc5)CC4)cc3)c(=O)c3ccccc32)c1	-1%	/	/	/	2%
O=C(N/N=C/c1cccnc1)c1ccc([N+](=O)[O-])cc1	-12%	0%	-4%	-2%	15µM*
c1ccc2oc(SCc3nc4ccccc4s3)nc2c1	?	/	/	/	4.8µM*
Cc1ccc(-n2cnc3cc(C(=O)NCc4ccccc4Cl)ccc32)c(C)c1	/	/	/	/	-12%
O=C(Nc1ccc2c(c1)OCCO2)c1ccc2ccccc2n1	11µM*	?	0%	4.5µM*	2.1µM*
CC(=O)Nc1ccc(/C(C)=N/NC(=O)c2ccc(CN3CCOCC3)cc2)cc1	-43%	1%	-3%	-5%	0%
O=C(NCC(c1cccs1)S(=O)(=O)c1cccs1)c1cccc(F)c1 (stereo not drawn)	/	/	/	/	-7%
O=C(Nc1cccnc1)c1ccc(-c2cc(Cl)ccc2Cl)o1	-4%	-8%	0%	4%	17µM*
C(=N\c1nc2ccccc2n1Cc1ccccc1)/c1cccs1	-14%	-11%	1%	4%	13µM*
Cc1ccccc1S(=O)Cc1ccc(C(=O)N2CCN(c3cccc(C)c3C)CC2)o1 (stereo not drawn)	/	/	/	/	-10%
COc1cc(C(=O)NCCNc2nc3ccc(C)cc3cc2C#N)cc(OC)c1OC	/	-2%	3%	-5%	-12%
COC(=O)CSc1nnc(-c2c[nH]c3ccccc23)o1	/	2%	-4%	-1%	15µM*
O=C(O)c1ccc(-c2ccc(-c3ccccc3)cc2)s1	/	?	4e-05µM*	0.001µM*	0.076µM*

Screening results deposited in PubChem by National Center for Advancing Translational Sciences (NCATS).
